# Screens deposited in PubChem by several laboratories.
# Shown are actives, neighbours in structure and some others; about 1.1% of the full set was active somewhere.
# BAP1 inh = inhibitors of BAP1 deubiquitinase, primary screen, biochemical, Ub-AMC fluorescence, kinetic | Ubiquitin carboxyl-terminal hydrolase BAP1 (Homo sapiens), Q92560 | recombinant BAP1, Ub-AMC hydrolysis fluorescence kinetic; active compounds read low | calls only at 20 µM | hit rate 0.48% among 72,000 | AID 436, 2006;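 active means activity remaining at or below 50% of control, provided the compound also passes the data quality filters; inactive means the rest, including low values that fail the filters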;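 further: 100% = DMSO wells rate and 0% = substrate alone blank rate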
# CatG inh = human cathepsin G inhibitors, primary screen, biochemical, pooled compound mixtures, AMC fluorescence. hit rate 0.2% among 62,000. purified enzyme, AMC-tetrapeptide fluorescence. AID 581, 2007. inhibition, % at 5 µM (by protocol). P08311;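 active means inhibition above 20% in each of the two mixture wells holding the compound; inactive means inhibition of 20% or less in either well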;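 further: 0% = enzyme control without mixture and 100% = blank lacking enzyme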
# Target sequence (P08311 21-244 limits assumed): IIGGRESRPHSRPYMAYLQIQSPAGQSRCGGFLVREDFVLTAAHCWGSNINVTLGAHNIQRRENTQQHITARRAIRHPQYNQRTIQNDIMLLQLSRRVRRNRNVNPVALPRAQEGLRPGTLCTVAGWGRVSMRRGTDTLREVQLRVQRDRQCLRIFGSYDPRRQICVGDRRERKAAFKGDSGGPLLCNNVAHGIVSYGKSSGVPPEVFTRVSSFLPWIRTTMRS
# E coli RNAP = E. coli RNAP inhibitors, biochemical | hit rate 0.2% among 62,000 | E. coli RNA polymerase, fluorescence transcription assay | AID 559, 2006 | inhibition, %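 (tested at 10 µM)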; in the data active means inhibition above about 20%;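 further: 0% = enzyme without compound and 100% = no enzyme blank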
# FXIIa inh mix = human factor XIIa inhibitors, primary screen, biochemical, pooled compound mixtures, fluorogenic substrate. purified FXIIa. Coagulation factor XII (Homo sapiens), P00748. hit rate 0.2% among 62,000. AID 684, 2007. inhibition, % at 5 µM;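 further: 0% = enzyme without compound and 100% = no enzyme blank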
# FXIa mix inh = FXIa protease inhibitors in compound pools, primary screen, biochemical, 10-compound mixtures. Coagulation factor XI (Homo sapiens), P03951. hit rate 0.19% among 62,000. inhibition, % at 5 µM. purified FXIa, fluorogenic substrate, pooled mixtures;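 further: each value is inhibition by a whole ten-compound pool holding the compound; 0% = enzyme with no mixture and 100% = wells lacking enzyme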
# C1s block = complement C1s protease inhibitors, primary screen, biochemical, 10-compound mixtures; Complement C1s subcomponent (Homo sapiens), P09871; purified C1s, fluorogenic AMC substrate, pooled mixtures; mean inhibition % of two 10-compound mixtures (active compounds read high), % at 5 µM (by protocol); hit rate 0.16% among 62,000; AID 538, 2006;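 active means inhibition above 20% in each of the two 10-compound mixture wells holding the compound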;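 further: 0% = enzyme wells lacking compound mixture and 100% = no-enzyme blank wells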
# Starred values were filed as active, the others as inactive; i = inactive; / = no result shown; + = active, no number. Unless noted, no stated cut-off is given here; in the data, active means inhibition above about 20% (passing the limit was not always enough); inactive means the rest.
SMILES,BAP1 inh,CatG inh,E coli RNAP,FXIIa inh mix,FXIa mix inh,C1s block
CCCC(=O)Nc1nc2ccc(S(N)(=O)=O)cc2s1,i,-5.4,0.0,22.4*,3.2,2.1
COc1ccc2c(c1)CCc1c(C(=O)Nc3cc(C)n(Cc4ccc(Cl)cc4)n3)noc1-2,i,65.8*,0.3,10.4,33.1,12.1
CC(=O)Nc1cccc(-c2nc3ccccc3c(=O)o2)c1,i,64.5*,-6.6,-19.6,6.9,22.1
CCCc1[nH]nc2c1C(c1ccccc1OC)C(C#N)=C(N)O2 (stereo not given),i,9.3,9.0,1.6,7.6,8.7
Cc1cc(NC(=O)c2cccc(S(=O)(=O)N3CCCCCC3)c2)n(-c2ccccn2)n1,i,42.3,-4.7,10.7,3.0,43.0*
Cc1cc(NC(=O)C2CCC2)n(-c2ccccn2)n1,i,/,/,/,/,/
CCn1c(SCC(=O)c2cc(OC)ccc2OC)nc2c1c(=O)n(C)c(=O)n2C,i,8.8,14.1,-10.9,2.7,11.8
CC(C)N(Cc1nc(-c2ccc(Cl)cc2)no1)C(=O)CN(C)S(=O)(=O)c1ccc(Cl)cc1,i,-1.7,20.7*,9.3,-3.7,-75.6
CC(=O)c1cc2c(O)c(O)ccc2o1,i,2.8,21.1*,0.4,1.9,2.2
O=c1cc(N2CCc3ccccc3C2)[nH]c(=O)n1C1CCCCC1,i,3.2,9.9,35.0*,2.5,-83.9
O=C(Nc1ccc(-n2cnnn2)cc1)C1CCC1,i,2.8,1.0,20.2*,7.1,-21.1
O=S(=O)(Nc1cccnc1)c1cccs1,i,36.2,1.4,4.8,44.9*,4.9
COc1cc(NC(=O)c2csc3c2CCCC3)ncn1,i,33.7*,3.8,1.1,23.7,38.4
Nc1c(S(=O)(=O)O)cc(Nc2ccc(Nc3nc(Cl)nc(Nc4ccc(S(=O)(=O)O)cc4)n3)c(S(=O)(=O)O)c2)c2c1C(=O)c1ccccc1C2=O,+,/,/,/,/,/
C=Cc1c(C)c2cc3[nH]c(cc4nc(cc5nc(cc1[nH]2)C(C)=C5CCC(=O)O)C(CCC(=O)O)=C4C)c(C)c3C=C,+,/,/,/,/,/
O=C(c1cc2n(n1)C(C(F)(F)F)CC(c1ccc(F)cc1)N2)N1CCN(Cc2ccccc2)CC1 (stereo not given),i,/,/,/,/,/
COCCN1C(=O)c2ccccc2C(C(=O)NCc2ccco2)C1c1c[nH]c2ccccc12 (stereo not given),i,11.9,5.7,2.5,3.0,14.8
COc1nc(Nc2ccc(C(C)=O)cc2)nc(OC)n1,i,1.5,36.0*,8.4,0.9,-47.7
COc1cc(C)nc(N2CCCC(C(=O)Nc3cccc(Cl)c3C)C2)n1 (stereo not given),/,7.3,5.1,4.1,21.2*,5.2
CCOC(=O)c1sc2nc(SCC#N)n(CC3CCCO3)c(=O)c2c1C (stereo not given),i,-1.3,1.1,7.3,22.5*,0.5
COc1ccc2c(c1)CCc1c(C(=O)Nc3ccn(Cc4ccc(C)cc4)n3)noc1-2,i,93.8*,3.2,-21.7,37.7,11.2
CCc1ccc(-c2cn(-c3nc(C)cc(C)n3)c(=N)o2)cc1,i,7.6,10.0,-3.4,4.9,51.9*
O=c1cc(N2CCC(Cc3ccccc3)CC2)[nH]c(=O)n1C1CCCCC1,i,4.4,-0.2,3.1,-0.7,-2.3
Cc1noc(C)c1COC(=O)c1ccccc1Oc1ccccc1,i,-3.1,5.5,3.5,-1.5,-0.3
CC1=C(C(=O)Nc2ccc(C)cc2)C(c2cccc(Cl)c2)NC(=O)N1 (stereo not given),i,/,/,/,/,/
SMILES,BAP1 inh,CatG inh,E coli RNAP,FXIIa inh mix,FXIa mix inh,C1s block
CC(=O)c1c(C)nc2ccccn12,i,-12.3,7.1,3.5,-0.4,-22.6
O=C(NCc1ccco1)c1cc2nc(C3CC3)cc(C(F)(F)F)n2n1,i,1.9,5.0,14.7,5.3,2.4
Cc1ccc2c(C)nc(SCc3ccc(Cl)cc3)nc2c1,i,/,/,/,/,/
Cc1cc(NC(=O)c2cc3nc(C4CC4)cc(C(F)(F)F)n3n2)no1,i,13.5,10.8,9.9,5.1,22.2*
COc1ccc(-c2nnn(CC(=O)c3ccc4c(c3)OCCO4)n2)cc1OC,i,9.2,9.8,3.5,20.3*,2.5
COC(=O)C1=C(C)N(C)C(C)=C(C(=O)OC)C1c1ccccc1C,i,9.4,7.7,2.5,23.6*,10.2
Cc1noc(C)c1COC(=O)c1ccccc1NC(=O)Cc1ccccc1,i,29.9,7.0,2.9,30.3,35.1*
COc1ccc(C2C(C(=O)OCc3ccccc3)=C(C)NC3=C2C(=O)CCC3)c(OC)c1 (stereo not given),i,/,/,/,/,/
Cc1cc(Cl)c2c(c1)[C@]1(C(=O)N2)[C@@H]2C(=O)N(Cc3ccccc3)C(=O)[C@@H]2[C@@H]2CCCN21,i,9.5,6.2,2.5,9.6,15.6
CC(=O)Nc1ccc2nc(NC(=O)c3ccc(S(=O)(=O)N4CC(C)CC(C)C4)cc3)sc2c1 (stereo not given),i,/,/,/,/,/
CCCc1[nH]nc2c1C(c1cn[nH]c1-c1ccc(F)cc1)C(C#N)=C(N)O2 (stereo not given),i,13.2,12.1,0.7,21.1*,16.8
COc1ccc(-c2nnc(NC(=O)c3ccc(S(=O)(=O)N4COCC4(C)C)cc3)o2)cc1,i,1.3,4.2,3.4,5.8,12.3
CC(=O)c1cc2cc(O)ccc2o1,/,-7.3,-138.9,-9.7,-12.3,-129.7
Cn1c(=O)oc2cc(S(=O)(=O)N3CCOCC3)ccc21,i,-22.7,4.8,4.3,-33.9,-120.7
CCOC(=O)c1sc(NCC2CCCO2)nc1C (stereo not given),i,2.0,2.6,2.2,7.7,-2.5
C=CCNC(=O)NS(=O)(=O)c1ccc(C)cc1,i,8.9,9.4,1.5,22.3*,15.1
C=CCn1c(SCC(=O)NCc2ccc3c(c2)OCO3)nnc1C1COc2ccccc2O1 (stereo not given),i,11.5,2.7,12.8,33.4*,7.0
CCOC(=O)c1c(NC(=O)c2ccccc2)sc(C(=O)N2CCCCC2)c1C,i,/,/,/,/,/
O=C(Nc1ccc(I)cc1)c1ccc(Br)c(S(=O)(=O)N2CCCCC2)c1,i,/,/,/,/,/
COCCN1C(=O)c2ccccc2C(C(=O)NCCCN2CCCC2)C1c1c[nH]c2ccccc12 (stereo not given),i,4.6,-1.8,7.6,37.0*,2.9
CCOC(=O)c1cc(NC(=O)Nc2ccc(OC)c(OC)c2)c(C)nc1C,i,-1.9,1.8,8.9,28.7*,1.5
COC(=O)CSc1nc2ccccc2o1,/,7.4,4.5,1.6,0.5,5.5
O=C(Nc1ccccc1C(F)(F)F)N1CCCCCC1,i,-4.7,5.0,2.7,15.3,3.0
